# Assay results taken from PubChem BioAssay (Tox21).
# Values joined by “and” are separate entries in the source; they are usually repeats but may differ in a detail not shown here. Equal values may be shown once. Inconclusive results are not listed. Entries that show only a call come without a potency. A structure can be active in one record and inactive in another. Active and inactive are the calls of the source. Unless noted, the call rests on the fitted dose curve; in most records, active means well fitted curve in the direction sought with a large enough effect in the repeat runs; inconclusive means weak or mixed curves; inactive means no such curve, though single readings can be large; an effect the other way counts as inactive or inconclusive.
# Columns and labels:
# [1] = qHTS assay for small molecule agonists of the p53 signaling pathway (AID 651631; calls by dose curve; further: nearly all actives have a fitted effect of over 15% in size; further: potency means the concentration at half of the fitted maximal effect)
# In short: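 Beta-lactamase reporter activity under p53 response elements was quantified in HCT-116 cells by FRET fluorescence, following 16 h incubation with test compounds at 37 °C and 2 h substrate development at room temperature.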
# [2] = qHTS assay for small molecules that induce genotoxicity in human embryonic kidney cells expressing luciferase-tagged ATAD5 (AID 651632); further: nearly all actives have a fitted effect of over 15% in size; further: potency means the concentration at half of the fitted maximal effect
# In short: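 DMSO vehicle served as the control. HEK293T reporter cells, 16 hr at 37C, then 30 min Amplite at room temperature; ATAD5 induction is measured as luciferase activity.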
# [3] = qHTS assay for small molecule agonists of the p53 signaling pathway - cell viability (AID 651633; calls by dose curve; further: nearly all actives have a fitted effect of over 30% in size; further: potency means the concentration at half of the fitted maximal effect)
# In short: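 p53RE-bla cells, seeded at 4,000 per well and rested 5 h at 37 C/5% CO2, received compounds in DMSO for 16 h at 37 C. CellTiter-Glo was then added, and luminescence was read after 30 min at room temperature to gauge cytotoxicity.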
# [4] = qHTS assay for small molecules that induce genotoxicity in human embryonic kidney cells expressing luciferase-tagged ATAD5 - cell viability (AID 651634; calls by dose curve; further: nearly all actives have a fitted effect of over 25% in size; further: potency means the concentration at half of the fitted maximal effect)
# In short: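 Here HEK293T cells with the ATAD5 luciferase reporter are incubated with test compounds for 15.5 hr, and cytotoxicity is then gauged by measuring protease activity in live cells using fluorescence.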
# [5] = qHTS assay to test for compound auto fluorescence at 590 nm (red) in HepG2 cells (AID 720674)
# In short: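 Intrinsic compound fluorescence in the red window (Ex/Em 540/590 nm) is measured in attached HepG2 cells exposed for 1 hr, DMSO vehicle as baseline, benchmarked to Rose Bengal sodium.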
# [6] = qHTS assay to test for compound auto fluorescence at 535 nm (green) in HepG2 cells (AID 720675)
# [7] = qHTS assay to test for compound auto fluorescence at 460 nm (blue) in HEK293 cells (AID 720678)
# In short: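 Blue-channel (Ex/Em 405/460 nm) intensity measured in HEK293 cultures after overnight compound exposure at 37C; signal expressed relative to triamterene. Cells plated 2,000 per well in 10% dialyzed FBS medium and allowed 4-5 hr to attach.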
# [8] = qHTS assay to test for compound auto fluorescence at 590 nm (red) in HEK293 cells (AID 720679)
# In short: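 Red-channel autofluorescence (Ex/Em 540/590 nm; Rose Bengal sodium reference) was measured after overnight 37C, 5% CO2 exposure of attached HEK293 cells, 2,000 per well in medium with 10% dialyzed FBS.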
# [9] = qHTS assay for small molecule disruptors of the mitochondrial membrane potential (AID 720635); further: potency means the concentration at half of the fitted maximal effect
# In short: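 HepG2 cells (2,000/well) attached overnight at 37C, then took compound for 1 hr at 37C, 5% CO2. Mito-MPS dye was added for 30 min; fluorescence was read at 490/535 nm (monomers) and 540/590 nm (aggregates).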
# [10] = qHTS assay for small molecule disruptors of the mitochondrial membrane potential - cell viability (AID 720634; calls by dose curve;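 further: human HepG2 liver cancer cells; series mostly up to about 83 µM; nearly all actives have a fitted effect of over 20% in size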)
# In short: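 Viability of HepG2 cells is scored from ATP content by luminescence; cells are exposed to compound for 1 hr at 37 C and 5% CO2, then dosed with m-MPI dye before the CellTiter-Glo reagent.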
SMILES,Potency [1],Potency [2],Potency [3],Potency [4],outcome [5],outcome [6],Potency [7],outcome [8],Potency [9],Potency [10]
CCC(=O)O,inactive,inactive,inactive,inactive,inactive,inactive,inactive,inactive,–,–
CCOC(=O)/C=C\C(=O)OCC,inactive,inactive,inactive,inactive,inactive,inactive,inactive,inactive,inactive,–
COC(=O)Nc1nc2ccc(Sc3ccccc3)cc2[nH]1,114 nM (active) and 68.6 nM (active),4.03 µM (active) and 12.2 µM (active),inactive,inactive,inactive,inactive,inactive,inactive,4.33 µM (active),–
O=C(Cl)c1c(Cl)c(Cl)c(C(=O)Cl)c(Cl)c1Cl,inactive,inactive,inactive,inactive,inactive,inactive,inactive,inactive,inactive,–
O=S(=O)(O)CCS,inactive,inactive,inactive,inactive,inactive,inactive,inactive,inactive,inactive,–
CC1=C(CC(=O)O)c2cc(F)ccc2/C1=C\c1ccc(S(C)=O)cc1 (stereo not given),inactive,inactive,inactive,inactive,–,inactive,inactive,inactive,–,inactive
Cn1c([N+](=O)[O-])cnc1COC(N)=O,inactive,inactive,inactive,inactive,–,inactive,inactive,inactive,inactive,–
O=S(=O)(O)c1cc(S(=O)(=O)O)c2c(N=Nc3ccccc3)c(O)ccc2c1,inactive,inactive,inactive,48.8 µM (active) and 61.1 µM (active),–,inactive,inactive,inactive,–,inactive
O=c1c(-c2ccc(O)cc2)coc2cc(O)ccc12,inactive,30.3 µM (active),inactive,inactive,inactive,inactive,inactive,inactive,19.1 µM (active),–
CNC[C@H](O)[C@@H](O)[C@H](O)[C@H](O)CO,inactive,inactive,inactive,inactive,inactive,inactive,inactive,inactive,inactive,–
Clc1ccc(Cl)c(Cl)c1Cl,inactive,inactive,inactive,inactive,inactive,inactive,inactive,inactive,–,–
C[C@@H](O)[C@H]1C(=O)N2C(C(=O)O)=C(S[C@@H]3CN[C@H](C(=O)N(C)C)C3)[C@H](C)[C@H]12,inactive,inactive,inactive,inactive,–,inactive,inactive,inactive,–,inactive
COCC(=O)O,inactive,inactive,inactive,inactive,inactive,inactive,inactive,inactive,inactive,–
CC1(C)CC(N=C=O)CC(C)(CN=C=O)C1 (stereo not given),inactive,inactive,inactive,inactive,inactive,inactive,inactive,inactive,–,inactive
NC(=O)/N=N/C(N)=O,inactive,inactive,inactive,inactive,inactive,inactive,inactive,inactive,–,–
NCCc1ccc(O)c(O)c1,inactive,inactive,inactive,inactive,–,inactive,inactive,inactive,inactive,–
O=C(O)c1cc(-c2ccccc2)nc2ccccc12,inactive,inactive,inactive,inactive,inactive,inactive,inactive,inactive,–,–
OC[C@@H](O)[C@H](O)[C@H](O)[C@@H](O)CO,inactive,inactive,inactive,inactive,inactive,inactive,inactive,inactive,inactive,–
Cc1ccc(N)c(S(=O)(=O)O)c1,inactive,inactive,inactive,inactive,–,inactive,inactive,inactive,inactive,–

SMILES,Potency [1],Potency [2],Potency [3],Potency [4],outcome [5],outcome [6],Potency [7],outcome [8],Potency [9],Potency [10]
Cc1cc(Cc2ccc(N)c(C)c2)ccc1N,inactive,inactive,inactive,inactive,inactive,inactive,inactive,inactive,–,–
O=C(c1cc(O)c(O)c(O)c1)c1ccc(O)c(O)c1O,54.3 µM (active),inactive,54.3 µM (active),54.3 µM (active) and 54.5 µM (active),–,inactive,inactive,inactive,30.5 µM (active) and 19.3 µM (active),–
CCCCCCCCC,inactive,inactive,inactive,inactive,inactive,inactive,inactive,inactive,inactive,–
CS(=O)(=O)c1ccc([C@@H](O)[C@@H](CO)NC(=O)C(Cl)Cl)cc1,inactive,inactive,inactive,inactive,–,inactive,inactive,inactive,inactive,–
C/C=C(C)/C=C/C=C(C)C,inactive,inactive,inactive,inactive,–,inactive,inactive,inactive,–,–
Oc1c(Cl)cc(Cl)c(Cl)c1Cl,16.9 µM (active),inactive,inactive and 61.1 µM (active),–,–,inactive,inactive,inactive,11.9 µM (active) and 19.3 µM (active),–
Cc1cc(=O)[nH]c(C(C)C)n1,inactive,inactive,inactive,inactive,inactive,inactive,inactive,inactive,inactive,–
CC#C[C@]1(O)CC[C@H]2[C@@H]3CCC4=CC(=O)CCC4=C3[C@@H](c3ccc(N(C)C)cc3)C[C@@]21C,21.1 µM (active) and 61.1 µM (active),inactive,9.44 µM (active),–,inactive,inactive,inactive,inactive,10.6 µM (active),inactive
CC(C)Cc1ccccc1,inactive,inactive,inactive,inactive,inactive,inactive,inactive,inactive,inactive,–
O=[N+]([O-])C(CO)(CO)CO,inactive,inactive,inactive,inactive,inactive,inactive,inactive,inactive,–,–
OC1CCCC1,–,inactive,inactive,inactive,–,inactive,inactive,inactive,inactive,inactive
Oc1ccc2ccccc2c1,inactive,–,inactive,inactive,–,inactive,inactive,inactive,49.7 µM (active) and 30.6 µM (active),inactive
CCCCCCCCCC(=O)O,–,inactive,inactive,inactive,inactive,inactive,inactive,inactive,–,–
CN(C)c1cccc(O)c1,–,inactive,inactive,inactive,–,inactive,inactive,inactive,10.9 µM (active),–
CC(C)n1c(/C=C/[C@@H](O)C[C@@H](O)CC(=O)O)c(-c2ccc(F)cc2)c2ccccc21,–,–,inactive,–,–,inactive,inactive,inactive,26.6 µM (active),–
O=Nc1ccc(O)cc1,–,inactive,inactive,inactive,inactive,inactive,inactive,inactive,670 nM (active) and 13.7 µM (active),–
CC(C)NCC(O)COc1cccc2ccccc12 (stereo not given),inactive,–,inactive,inactive,inactive,inactive,inactive,inactive,–,–
OCC#CCO,inactive,–,inactive,inactive,inactive,inactive,inactive,inactive,inactive,inactive
CCc1ccccc1O,–,inactive,inactive,inactive,inactive,inactive,inactive,inactive,inactive,inactive

SMILES,Potency [1],Potency [2],Potency [3],Potency [4],outcome [5],outcome [6],Potency [7],outcome [8],Potency [9],Potency [10]
O=[N+]([O-])c1cc(N(CCO)CCO)ccc1NCCO,inactive,–,inactive,–,inactive,inactive,inactive,inactive,–,inactive
CCCCCCCCCCC=CC1CC(=O)OC1=O (stereo not given),–,–,61.4 µM (active) and inactive,inactive,inactive,inactive,inactive,inactive,68.9 µM (active),–
NC(=O)NNc1ccccc1,inactive,–,inactive,inactive,–,inactive,inactive,inactive,inactive,inactive
O=C(O)c1ccc([N+](=O)[O-])cc1,inactive,–,inactive,inactive,–,inactive,inactive,inactive,inactive,–
Nc1c(S(=O)(=O)O)cc(Br)c2c1C(=O)c1ccccc1C2=O,–,inactive,inactive,30.6 µM (active),inactive,inactive,inactive,inactive,–,inactive
CC1CC(OC(=O)c2ccccc2O)CC(C)(C)C1 (stereo not given),inactive,–,inactive,inactive,inactive,inactive,inactive,inactive,27 µM (active),inactive
O=S(=O)(Oc1ccc(Cl)cc1Cl)c1ccccc1,–,inactive,–,inactive,inactive,inactive,inactive,inactive,27.8 µM (active) and 61.1 µM (active),–
CCCCC(CC)COC(C)=O (stereo not given),–,inactive,–,inactive,inactive,inactive,inactive,inactive,inactive,–
CC(C)(N=C=O)c1cccc(C(C)(C)N=C=O)c1,–,inactive,inactive,inactive,inactive,inactive,inactive,inactive,–,inactive
CC1=C(/C=C/C(C)=C/C=C/C(C)=C/CO)C(C)(C)CCC1,–,inactive,inactive,inactive,inactive,inactive,inactive,inactive,–,–
CCOC(=O)C1OC1c1ccccc1 (stereo not given),–,–,inactive,inactive,inactive,inactive,inactive,inactive,inactive,–
Cc1cc(NS(=O)(=O)c2ccc(N)cc2)no1,–,–,–,–,inactive,inactive,inactive,inactive,inactive,inactive
O=C1N=C(O)CN1/N=C/c1ccc(-c2ccc([N+](=O)[O-])cc2)o1,–,–,inactive,inactive,inactive,inactive,inactive,inactive,3.35 µM (active) and 2.43 µM (active),inactive
CC1=CC[C@H]2C[C@@H]1C2(C)C,–,inactive,inactive,inactive,inactive,inactive,inactive,inactive,–,–
Cc1ccc(C(=O)O)o1,–,inactive,inactive,inactive,inactive,inactive,inactive,inactive,inactive,inactive
CS(=O)(=O)Nc1ccc([N+](=O)[O-])cc1Oc1ccccc1,inactive,–,inactive,–,inactive,inactive,inactive,inactive,–,–
CCCCCC/C=C/CCCCCCCC(=O)O,–,inactive,inactive,inactive,–,inactive,inactive,inactive,inactive,inactive
CCCCCCCCCCCCOCC1CO1 (stereo not given),–,inactive,inactive,inactive,inactive,inactive,inactive,inactive,inactive,–
